Our source for the growth values is PubChem BioAssay (NCI).

Structures are written as SMILES. This is part of a sample that, as a whole, favours compounds with a hit. Of some 83,000 tested, about 20% had one in any assay.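 Negative percent growth values reflect cell death: -40 means 40% of the cells present at the start died, and -100 means all died.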 Unmarked numbers belong to inactive results. Calls of active or inactive are those of the source. The calls were made as follows: active = growth percent below 10; inactive = the rest.

Among the test systems are NCI-H23 lung; NCI-H226 lung; NCI-H322M lung; HOP-62 NSCLC; NCI-H460 lung; HOP-92 NSCLC; NCI-H522 lung; A549/ATCC NSCLC; 786-0 renal; COLO 205 colon; DU-145 prostate; K-562 leukemia; MALME-3M melanoma; MDA-MB-231 breast; RXF 393 renal; SF-268 CNS; SF-295 CNS; SF-539 CNS; UACC-257 melanoma; M14 melanoma.
Holding throughout (experiment): NCI-60 one-dose screen, 48 h (100 = growth as untreated, 0 = no growth, -100 = all killed)
Common to all, as to details: 10 µM unless noted

On to `Cc1cccc(NC(=O)N/C(N)=N/c2nc3ccccc3s2)c1`, for which the growth was 40.9% with NCI-H23 lung; 53.7% with NCI-H226 lung; 47.7% in the assay on NCI-H322M lung; 30.3% with HOP-62 NSCLC; 17.6% with NCI-H460 lung; 62.7% in the assay with HOP-92 NSCLC. Further, the growth in the assay on NCI-H522 lung was 16%; in the assay on A549/ATCC NSCLC, 45.9%; in the assay on 786-0 renal it was 38.6%; in the assay with COLO 205 colon it was 16.9%; in the assay with DU-145 prostate, 34.6%; with K-562 leukemia it was 18.1%. Besides, the growth was 50.7% with MALME-3M melanoma; 58.8% in the assay with MDA-MB-231 breast; 26.3% in the assay with RXF 393 renal; 54.2% with SF-268 CNS; 49.1% in the assay with SF-295 CNS; -3.23% (active) in the assay with SF-539 CNS. Besides, the growth in the assay with UACC-257 melanoma was 55%; in the assay with M14 melanoma, 16.5%.

In the case of `COc1cc2ncnc(Nc3ccc(F)c(Cl)c3)c2cc1OCC(=O)N1CCOCC1`, the growth was 90.7% with NCI-H23 lung; 102% in the assay on NCI-H226 lung; 24.7% in the assay on NCI-H322M lung; 98.1% in the assay with HOP-62 NSCLC; 99.5% in the assay on NCI-H460 lung; 92.1% in the assay with HOP-92 NSCLC. In addition, the growth with NCI-H522 lung was 33%; in the assay on A549/ATCC NSCLC, 74.8%; in the assay on 786-0 renal, 78.5%; in the assay with COLO 205 colon it was 106%; in the assay with DU-145 prostate, 57.3%; with K-562 leukemia, 88.4%. The growth in the assay on MALME-3M melanoma is 98.2%; in the assay on MDA-MB-231 breast, 108%; with RXF 393 renal it was 107%; with SF-268 CNS, 75.3%; in the assay on SF-295 CNS, 90.6%; in the assay on SF-539 CNS, 97.7%. The growth in the assay on UACC-257 melanoma was 106%; in the assay on M14 melanoma, 90.4%.

`CCN(CC)c1ccc(-c2cc(-c3cc(OC)c(OC)c(OC)c3)nc(N3CCC(O)CC3)c2C#N)cc1`: the growth with NCI-H23 lung was 0.411% (active); in the assay on NCI-H226 lung, -36.2% (active); with NCI-H322M lung, 18.1%; in the assay with HOP-62 NSCLC, 17.9%; in the assay on NCI-H460 lung, -32.8% (active); in the assay on HOP-92 NSCLC, -17.6% (active). In addition, the growth was -52.3% (active) with NCI-H522 lung; 0.627% (active) in the assay with A549/ATCC NSCLC; -22% (active) in the assay with 786-0 renal; -60.9% (active) with COLO 205 colon; 1.59% (active) in the assay with DU-145 prostate; 2.04% (active) with K-562 leukemia. Besides, the growth in the assay on MALME-3M melanoma was -49.2% (active); in the assay with MDA-MB-231 breast it was -58.7% (active); in the assay with RXF 393 renal it was -13.3% (active); in the assay with SF-268 CNS, 0.835% (active); in the assay with SF-295 CNS, -62.2% (active); with SF-539 CNS it was -44.3% (active). For the same compound, the values for the growth in the assay with UACC-257 melanoma and in the assay on M14 melanoma were -47.5% (active) and -56.4% (active), respectively.

Take `C/C(Cc1ccc(Cl)cc1)=C(\c1ccc(OCCN2CCCCCC2)cc1)c1ccc(OC(=O)c2ccccc2)cc1`: the growth with NCI-H23 lung was 46.8%; in the assay on NCI-H226 lung it was 86.2%; in the assay on NCI-H322M lung, 70%; in the assay on HOP-62 NSCLC it was 81%; in the assay on NCI-H460 lung, 3.3% (active); with HOP-92 NSCLC, -4.45% (active). Further, the growth in the assay with NCI-H522 lung is 62.4%; in the assay with A549/ATCC NSCLC, 54.3%; with 786-0 renal, 12%; in the assay with COLO 205 colon it was 44.7%; in the assay with DU-145 prostate, 55.6%; in the assay on K-562 leukemia it was 1.83% (active). Further, the growth was 11.7% in the assay on MALME-3M melanoma; 39.7% with MDA-MB-231 breast; 22% in the assay with RXF 393 renal; 37.1% with SF-268 CNS; 56% in the assay on SF-295 CNS; 71% in the assay with SF-539 CNS. The growth in the assay with UACC-257 melanoma was 45.2%; with M14 melanoma, -49.8% (active).

`Cc1sc2nc(NCCN)[nH]c(=O)c2c1C`: the growth is 91% in the assay on NCI-H23 lung; 84.8% in the assay with NCI-H226 lung; 83.7% with NCI-H322M lung; 99.8% with HOP-62 NSCLC; 101% with NCI-H460 lung; 87.7% in the assay with HOP-92 NSCLC. Moreover, the growth in the assay on NCI-H522 lung was 102%; in the assay on A549/ATCC NSCLC, 101%; in the assay on 786-0 renal it was 84.2%; with COLO 205 colon, 77%; in the assay on DU-145 prostate it was 96.7%; in the assay on K-562 leukemia, 103%. The growth in the assay on MALME-3M melanoma was 82.1%; in the assay on MDA-MB-231 breast it was 81.1%; with RXF 393 renal it was 100%; in the assay on SF-268 CNS it was 91.4%; with SF-295 CNS, 98%; with SF-539 CNS it was 88.1%. Also, the growth with UACC-257 melanoma is 107%; in the assay on M14 melanoma, 85.1%.

On to `O=C(/C=C/c1cccc(Oc2ccccc2)c1)c1ccc(Nc2nc(Nc3ccc(F)cc3)nc(Nc3ccc(Cl)cc3)n2)cc1`, for which the growth in the assay with NCI-H23 lung is 77.1%; in the assay with NCI-H226 lung it was 113%; in the assay with NCI-H322M lung, 93.8%; in the assay on HOP-62 NSCLC, 104%; in the assay with NCI-H460 lung, 108%; in the assay with HOP-92 NSCLC it was -6.77% (active). For the same compound, the growth in the assay with NCI-H522 lung is 109%; in the assay with A549/ATCC NSCLC it was 90.2%; in the assay on 786-0 renal, 96.1%; in the assay on COLO 205 colon, 103%; in the assay with DU-145 prostate it was 117%; in the assay on K-562 leukemia it was 11.5%. Also, the growth in the assay with MALME-3M melanoma was 90.4%; with MDA-MB-231 breast, 108%; with RXF 393 renal, 96.6%; in the assay on SF-268 CNS it was 99.9%; in the assay with SF-295 CNS it was 104%; with SF-539 CNS, 116%. For the same compound, the growth in the assay with UACC-257 melanoma is 109%; with M14 melanoma, 106%.

Consider `COc1nc(/C=C\Nc2ccc3c(c2)OCCOCCOCCOCCO3)nc(OC)n1`, for which the growth in the assay on NCI-H23 lung was 85.7%; in the assay on NCI-H226 lung it was 103%; in the assay with NCI-H322M lung it was 90.5%; in the assay with HOP-62 NSCLC, 109%; with NCI-H460 lung it was 97.3%; in the assay on HOP-92 NSCLC, 95.7%. Also, the growth in the assay on NCI-H522 lung was 109%; with A549/ATCC NSCLC, 99.2%; in the assay on 786-0 renal, 97.7%; in the assay on COLO 205 colon, 109%; in the assay on DU-145 prostate, 97.2%; with K-562 leukemia it was 101%. Also, the growth with MALME-3M melanoma was 85%; in the assay on MDA-MB-231 breast, 91.2%; with RXF 393 renal, 100%; with SF-268 CNS it was 92.8%; in the assay on SF-295 CNS, 91.2%; with SF-539 CNS, 96.9%. Besides, the growth was 105% with UACC-257 melanoma and 96.4% in the assay on M14 melanoma.

Consider `Cc1c(C(C)(C)O)cn2ncnc(Oc3ccc(NC(=O)Nc4ccc(Cl)c(C(F)(F)F)c4)c(F)c3)c12`, for which the growth in the assay on NCI-H23 lung is 30.6%; in the assay on NCI-H226 lung, 62.6%; with NCI-H322M lung it was 92.1%; in the assay with HOP-62 NSCLC it was 101%; in the assay on NCI-H460 lung it was 25.9%; in the assay with HOP-92 NSCLC it was 36.4%. The growth with NCI-H522 lung is 39.9%; in the assay on A549/ATCC NSCLC, 41.2%; in the assay on 786-0 renal, 64.8%; in the assay with COLO 205 colon, 72.8%; with DU-145 prostate it was 80.6%; in the assay on K-562 leukemia, 25.4%. For the same compound, the growth in the assay with MALME-3M melanoma was 91.4%; in the assay with MDA-MB-231 breast, 73.3%; in the assay on RXF 393 renal, 72.4%; with SF-268 CNS it was 63.6%; with SF-295 CNS, 36.4%; with SF-539 CNS, 41%. Further, the growth is 80% in the assay on UACC-257 melanoma and 55.1% with M14 melanoma.
